Measured values from ChEMBL document CHEMBL3988442, “University of Dundee, Small-Polar-MMV Screening Library” (2021).
About 13,000 (27%) of roughly 48,000 compounds showed an effect of 50% or more. The list shows a part of the results.

system: Wolbachia pipientis; experiment: Anti-Wolbachia Cell-Based Screen; assay type: functional; design: scale not given: in the data most compounds retested in dose-response had high values; settings: 5 µM

Row | Structure (SMILES) | Percent Effect [%]
1 | CN1CCC(CNC(=O)c2ccc3cccc(Cl)c3n2)C1 (stereo not given) | 16.58
2 | CN1C(=O)[C@H]2CC[C@@H]1CN(C(=O)c1csc(Cc3ccccc3)n1)C2 | -11.33
3 | COCC(=O)N(Cc1cccnc1)CC1CCCN(C2CCCCC2)C1 (stereo not given) | -12.35
4 | CN(Cc1cccc(-n2cccn2)c1)c1cc(N2CCCC2)nc(N)n1 | 13.85
5 | COc1ccccc1CC(C)(C)NC(=O)CC(F)(F)F | -8.852
6 | Cc1cc(C)c(CNC(=O)N2CCN(c3cnccn3)CC2)c(=O)[nH]1 | -4.919
7 | O=S(=O)(c1cc(F)ccc1F)N1CCCC1c1ccco1 (stereo not given) | 90.48
8 | CNS(=O)(=O)c1ccccc1N1CCN(C(=O)C(C)C)CC1 | -15.34
9 | NC(=O)CCn1cc(CNCCCc2ccccc2O)c2ccccc21 | 15.24
10 | CNC(=O)CN1CCC(CN(C)Cc2ccc(C)cc2C)CC1 | 95.31
11 | Cc1nc(-c2ccc(Cl)s2)sc1C(=O)NCCS(N)(=O)=O | -0.7868
12 | Cc1cc(C)c2nc(CN3CCC(CN)CC3)cc(O)c2c1 | -3.326
13 | CN(C)S(=O)(=O)N1CCC2(COCc3cnc(-c4cccnc4)nc32)C1 (stereo not given) | 117.1
14 | N#Cc1cccc(OCCN2CCC(C(=O)N3CCOCC3)CC2)c1 | -12.33
15 | Cc1ccoc1C(=O)NC(CC(C)C)C(=O)N1CCC(CO)CC1 (stereo not given) | -14.58
16 | CN(C)C1Cc2ccccc2N(S(=O)(=O)c2ccccc2C#N)C1 (stereo not given) | -15.96
17 | O=C1NCC2(CCCN(C(=O)Nc3ccc4occc4c3)CC2)O1 (stereo not given) | -22.41
18 | O=C(CN1CC(c2nc(C3CC3)no2)C1)NCC1CCCO1.O=C(O)C(=O)O (stereo not given) | 11.2

Row | Structure (SMILES) | Percent Effect [%]
19 | CC1=N[C@@]2(CC[C@@H]3CN(Cc4ccc(C)cc4)C[C@@H]32)C(=O)N1CC1CC1.O=C(O)C(F)(F)F | 104.5
20 | CS(=O)(=O)CC(=O)N1C[C@@H]2COC[C@]2(c2nnc(C3CC3)o2)C1 | -25.79
21 | O=C(NCc1cccnc1)c1nc2c(s1)CCCN2c1ncccn1 | -3.859
22 | Cc1ccc(-c2nc(CN(C)C3CCS(=O)(=O)C3)cs2)o1 (stereo not given) | -14.87
23 | Nc1cc(N2CCCC(Cc3ccc(F)cc3F)(C(=O)O)C2)ncn1 (stereo not given) | -0.2204
24 | Cc1cc(C)c(CNC(=O)N2CCC(N3CCNC3=O)CC2)c(=O)[nH]1 | -7.993
25 | Cc1nc(Oc2ccccc2F)sc1C(=O)O | 91.89
26 | Cc1n[nH]c(C)c1CCNC(=O)C1CCCN(Cc2ccco2)C1 (stereo not given) | -10.07
27 | C[C@@H]1CN(C(=O)CCCn2nnc(-c3ccc(F)cc3)n2)C[C@]1(C)O | 1.392
28 | CCC(=O)N1CCCC1C(=O)N1CCC(Cc2ccc(F)cc2)CC1 (stereo not given) | 110.1
29 | COCCNC(=O)c1sc2ccccc2c1C1CCC(CN)CC1.Cl (stereo not given) | 140.8
30 | Cc1ccccc1-n1cc(-c2ccnc(N[C@@H](CO)C(C)C)n2)cn1 | -0.1007
31 | CN(C)CCCNC(=O)CNC(=O)N1CCc2c([nH]c3ccccc23)C1 | 22.94
32 | COc1c(CNC2CCN(C(=O)C3CC3)CC2)c(C(C)C)nn1C | 2.531
33 | Cc1ccc(CC(=O)N(CC2CN(C)CCO2)c2nccs2)cn1 (stereo not given) | 90.15
34 | CC(C)[C@]1(O)CN(C(=O)COCC(N)=O)C[C@H]1C | 89.06
35 | CC1CCCN(c2ccc(C(N)=O)cc2NC(=O)CC2=CCNCC2)C1 (stereo not given) | 16.61
